Compound activity (PubChem BioAssay)
KCNQ2 pot: potentiators of rat KCNQ2 potassium channel | O88943 | hit rate 0.54% among 310,000 | B-score at 10 µM | AID 2239 | CHO-K1 KCNQ2, FluxOR thallium flux fluorescence; stronger effect = higher value;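 active = fluorescence ratio B-score at least 3 SD of library B-scores, with initial fluorescence B-score within 3 of them, cut at about 5.3 in these data; same plate scores as AID 2156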;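 note: B-score of peak minus minimum over baseline fluorescence ratio after K+ and Tl+ stimulus; positive B-score means potentiation of KCNQ2 with more thallium influx and brighter signal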
KCNQ2 block: KCNQ2 (rat) channel inhibition | CHO-K1 KCNQ2, FluxOR thallium flux, 20 min; stronger effect = lower value | B-score at 10 µM | hit rate 1.1% among 310,000 | AID 2156;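 active = fluorescence ratio B-score at most minus 3 library SDs, with starting brightness B-score within 2 library SDs, cut at about -5.5 in these data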
Kir21 conf inh: confirmation of mouse Kir2.1 potassium channel inhibitors; shares compounds with KCNQ2 pot; Kir2.1-expressing cells, FluxOR thallium flux fluorescence; stronger effect = lower value; Tl flux remaining, % of negative control (stronger effect = lower value), % at 10 µM; hit rate 41% among 2,300; AID 2032;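 active = Primary-screen hit whose thallium flux fell at least 3 control SD below untreated wells in both duplicates, with normal baseline fluorescence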
HEK293 Tl flux: alters thallium flux in parental HEK293 cells, Kir2.1 counter-screen. shares compounds with KCNQ2 pot. FluxOR thallium flux fluorescence; 0% = unstimulated blank wells. FluxOR signal as % of negative control (100 = no effect), % at 10 µM. hit rate 19% among 2,300. AID 2105;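 active = dye signal at least 3 control SD above or below untreated wells in both duplicates, raw fluorescence within 3, either direction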;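 note: percent is based on the flux ratio of peak minus minimum fluorescence over baseline F0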
CHO-K1 ctr: counter-screen for KCNQ2 potentiators: effect in parental CHO-K1 cells; shares compounds with KCNQ2 pot; FluxOR thallium flux fluorescence; zero = vehicle mean+3SD, 100% = vehicle-minus-blank window; activity increase over 3SD of controls, % at 10 µM; hit rate 43% among 1,200; AID 2282;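 active = signal rise of at least 3 SD above the untreated control mean, in both duplicate wells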;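 note: counter screen of KCNQ2 potentiator hits so any rise reflects channel-independent effects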
KCNQ1 pot spec: selectivity of KCNQ2 potentiators: effect on human KCNQ1. AID 2283. CHO KCNQ1 stable, FluxOR thallium flux fluorescence; beyond 3SD, as % of vehicle-control signal. hit rate 28% among 1,200. shares compounds with KCNQ2 pot. activation over 3SD threshold, % at 10 µM;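 active = fluorescence ratio rise of at least 3 SD of vehicle wells above their mean, in both replicate wells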
KCNQ2 pot confirm: confirmation of rat KCNQ2 potassium channel potentiators; hit rate 68% among 1,200; potentiation, less the hit threshold, % at 10 µM; CHO-KCNQ2 cells, FluxOR thallium flux fluorescence; shares compounds with KCNQ2 pot; AID 2287;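 active = fluorescence ratio rising 3 SD or more over the vehicle control mean in both replicates, plus primary screen hit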;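 note: peak minus minimum thallium fluorescence divided by baseline after K/Tl stimulus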
Kir21 spec: selectivity of KCNQ2 potentiators: effect on mouse Kir2.1. shares compounds with KCNQ2 pot. HEK293 Kir2.1, FluxOR thallium flux fluorescence. activity over 3SD threshold, % at 10 µM. hit rate 2% among 1,200. AID 2345;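 active = fluorescence ratio rise of at least 3 SD above the vehicle-control mean, seen in both replicates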
KCNQ2 W236L MoA: rat KCNQ2 W236L mutant potentiation by KCNQ2 potentiators. shares compounds with KCNQ2 pot. CHO KCNQ2-W236L, automated patch clamp current. current increase over 3SD of negative controls (%), stronger effect = higher value, % at 25 µM. hit rate 10% among 940. AID 2558;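 active = current increase at least 3 SD of the untreated controls above them in both duplicate recordings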
Target sequence (O88943 whole entry W236L, looked up): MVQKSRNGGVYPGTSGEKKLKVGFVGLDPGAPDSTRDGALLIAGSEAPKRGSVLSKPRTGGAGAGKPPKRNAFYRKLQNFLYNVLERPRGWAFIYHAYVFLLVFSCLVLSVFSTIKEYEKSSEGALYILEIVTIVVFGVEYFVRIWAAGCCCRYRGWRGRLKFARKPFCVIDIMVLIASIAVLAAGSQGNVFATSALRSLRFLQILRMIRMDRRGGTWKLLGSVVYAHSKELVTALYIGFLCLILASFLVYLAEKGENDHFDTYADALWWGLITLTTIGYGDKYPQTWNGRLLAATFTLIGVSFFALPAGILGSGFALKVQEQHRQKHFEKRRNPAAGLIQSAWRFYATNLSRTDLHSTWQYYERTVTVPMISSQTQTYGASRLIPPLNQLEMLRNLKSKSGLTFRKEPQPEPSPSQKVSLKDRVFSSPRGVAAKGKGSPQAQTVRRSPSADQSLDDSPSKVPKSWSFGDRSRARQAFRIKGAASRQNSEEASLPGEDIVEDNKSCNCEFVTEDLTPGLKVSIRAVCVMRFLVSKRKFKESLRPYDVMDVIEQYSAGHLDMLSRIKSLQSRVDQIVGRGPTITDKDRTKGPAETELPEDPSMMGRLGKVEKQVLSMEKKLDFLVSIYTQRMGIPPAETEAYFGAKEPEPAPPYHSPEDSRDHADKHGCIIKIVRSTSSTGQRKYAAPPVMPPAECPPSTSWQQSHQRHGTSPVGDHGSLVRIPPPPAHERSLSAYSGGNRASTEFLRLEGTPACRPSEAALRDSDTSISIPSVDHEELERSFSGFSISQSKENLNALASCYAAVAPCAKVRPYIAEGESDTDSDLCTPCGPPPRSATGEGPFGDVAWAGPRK
Hits are given with their value; 0 = inactive; - = no result shown. Rows were chosen to be rich in hits. Some 1.6% of all compounds tested hit in one or more screens of this group.

SMILES	KCNQ2 pot	KCNQ2 block	Kir21 conf inh	HEK293 Tl flux	CHO-K1 ctr	KCNQ1 pot spec	KCNQ2 pot confirm	Kir21 spec	others
Cc1ccc(-n2nnnc2C(Cl)c2nnnn2-c2ccc(C)cc2)cc1	-	0	39%	0	-	-	-	-
O=C(Cc1cccc(C(F)(F)F)c1)Nc1ccccc1N1CCCC1	11	0	0	0	0	0	60	0	KCNQ2 W236L MoA=0
CCN(CC)S(=O)(=O)c1ccc(C(=O)NC(=S)N(CCO)Cc2ccccc2)cc1	0	0	-	-	-	-	-	-
COc1ccc(/C(C)=N/NC(=S)NCCc2ccccc2)c(O)c1	0	0	-	-	-	-	-	-
O=C(/C=C/c1ccccc1Cl)c1ccccc(=O)c1O	8.4	0	0	153%	0	4.1	0	0
O=C(CC(=O)c1cc(Cl)ccc1O)c1ccccc1	5.35	0	0	129.5%	0	0	0	0	KCNQ2 W236L MoA=0
O=C(c1ccc(CS(=O)c2ccccc2Cl)o1)N1CCN(c2ccccc2)CC1 (stereo not given)	-	0	-	-	-	-	-	-
CCn1c(CSCc2ccc(C)cc2)nnc1SCC(=O)NCc1ccccc1	-	0	0	0	-	-	-	-
COc1cc(C)c(NC(=O)COc2ccc3c(c2)OCO3)cc1C	-	0	-	-	-	-	-	-
O=C(Nc1cccc(-c2cn3c(n2)SCC3)c1)c1ccc(Br)o1	-	0	-	-	-	-	-	-
O=C(CSCc1ccccc1)N1CCN(c2ccccc2)CC1	-	0	-	-	-	-	-	-
Cc1ccc(S(=O)(=O)CC(O)COc2ccc(F)cc2Cl)c(C)c1 (stereo not given)	0	0	52%	0	-	-	-	-
O=C(Nc1ccc(Cl)cc1F)C1CC1c1ccccc1 (stereo not given)	7.2	0	0	0	0	28	19	0	KCNQ2 W236L MoA=0
CNc1ncnc2sc(-c3ccccc3)cc12	0	0	-	-	-	-	-	-
CCN(c1ccccc1)S(=O)(=O)c1ccc(C(=O)Nc2ccncc2)cc1	8.2	0	0	0	79	0	9.8	0	KCNQ2 W236L MoA=0
Cc1ccc(CN2CCN(/N=C\c3cccc([N+](=O)[O-])c3)CC2)cc1	-	0	-	-	-	-	-	-
COc1cc(-c2noc(C3CCCN(C(=O)c4ccccc4)C3)n2)cc(OC)c1OC (stereo not given)	0	0	-	-	-	-	-	-
FC(F)(F)c1ccc(C2[C@H]3CN(Cc4ccc(-c5ccccc5)cc4)[C@H](c4ccccc4)C34CC2(c2cccnc2)C4)cc1 (stereo not given in full)	0	0	-	-	-	-	-	-
CCCCCC1(C)NC(=S)N(c2ccccc2)N1 (stereo not given)	-	0	-	-	-	-	-	-
Nc1ccccc1C(=O)NC1CCCNC1=O (stereo not given)	-	0	-	-	-	-	-	-
CCOc1cc(C)c(Cl)cc1S(=O)(=O)NCc1ccc2c(c1)OCO2	-	0	68%	0	-	-	-	-
CN(C)c1ccc(NC(=O)Cc2ccccc2)c2ccccc12	5.29	0	0	0	0	0	10.0	0	KCNQ2 W236L MoA=0
COC(=O)c1c(NC(=O)CCNCc2ccco2)sc2c1CCC2	0	0	17.5%	0	-	-	-	-
Cc1cccn2c(=O)c(C=C(C#N)C#N)c(N3CCN(c4cccc(Cl)c4)CC3)nc12	0	0	-	-	-	-	-	-
c1ccc(-c2noc(CN3CCN(c4cnccn4)CC3)n2)cc1	0	0	-	-	-	-	-	-
O=C1C(Oc2ccccc2)C(c2cccs2)N1Cc1ccc2c(c1)OCO2 (stereo not given)	0	0	-	-	-	-	-	-
CC1(C)CC(C(CCN(Cc2ccccc2)C(=O)c2ccco2)c2ccc(F)cc2)CCO1 (stereo not given)	-	0	-	-	-	-	-	-
CC(C)c1ccc(NC2CCCN(C(=O)c3ccsc3)C2)cc1 (stereo not given)	-	0	-	-	-	-	-	-
Cc1ccc(S(=O)(=O)NC(C)(C)C)cc1C(=O)OCC(=O)N1CCCC1=O	0	0	-	-	-	-	-	-
